Test results: PubChem BioAssay (NCATS)
Calls of active or inactive are those of the source. The rule behind the calls is not given here.

How the values were obtained:
[1] = Immunotoxin (HA22) sensitization/mitigation study. Vehicle arm (PBS) (AID 1159510)
[2] = Immunotoxin (SS1P) sensitization/mitigation study. Vehicle arm (DMEM) (AID 1159513)
Potency is the fitted concentration of half-maximal effect.

SMILES | Potency [1] | Potency [2]
C#Cc1cccc(Nc2ncnc3cc(OC)c(OCCCCCCC(=O)NO)cc23)c1 | 132 nM (active) | 526 nM (active)
O=C(O)[C@@H](c1ccc(OCc2ccc3ccccc3n2)cc1)C1CCCC1 | inactive | inactive
Nc1ccc(-c2ccc3ncc4ccc(=O)n(-c5cccc(C(F)(F)F)c5)c4c3c2)cn1 | 18.7 nM (active) | 52.6 nM (active)
CCC(=O)N1CCN(c2ccc(-n3c(=O)ccc4cnc5ccc(-c6cnc7ccccc7c6)cc5c43)cc2C(F)(F)F)CC1 | 4180 nM (active) | 20.9 nM (active)
Cc1cnc(Nc2ccc(F)cc2Cl)nc1-c1c[nH]c(C(=O)N[C@H](CO)c2cccc(Cl)c2)c1 | 23500 nM (active) | 20900 nM (active)
CN(C)CCN(C)C(=O)c1ccc(NC(=O)Nc2ccc(-c3nc(N4CCOCC4)c4ccn(CC(F)(F)F)c4n3)cc2)cc1 | 1480 nM (active) | 26.4 nM (active)
CC1(C)OC2=C(C(=O)c3ccccc3C2=O)[C@H](NCc2ccccc2)[C@H]1O | 2640 nM (active) | 13200 nM (active)
CC(C)C[C@@H](C(=O)N[C@H](C(=O)OC1CCCC1)c1ccccc1)[C@H](O)C(=O)NO | 23500 nM (active) | 16600 nM (active)
CC(C)(C)c1cnc(CSc2cnc(NC(=O)C3CCNCC3)s2)o1 | 33.2 nM (active) | 52.6 nM (active)
CCOc1cc2ncc(C#N)c(Nc3ccc(F)c(Cl)c3)c2cc1NC(=O)C=CCN(C)C | 4690 nM (active) | 14800 nM (active)
NC(=O)Nc1cc(-c2cccc(F)c2)sc1C(=O)N[C@H]1CCCNC1 | 105 nM (active) | 590 nM (active)
